The supplement of paper PMC13380429
Values without a mark were called inactive.

Tested on: Vero E6 infected with SARS-CoV-2
Assay: inhibition of SARS-CoV-2 cytopathic effect; higher = more antiviral protection, active = above 15
Details: 48 h

Row | Structure (SMILES) | inhibition of SARS-CoV-2 cytopathic effect (1 nM) | inhibition of SARS-CoV-2 cytopathic effect (8.33 nM) | inhibition of SARS-CoV-2 cytopathic effect (100 nM) | inhibition of SARS-CoV-2 cytopathic effect (833.33 nM) | inhibition of SARS-CoV-2 cytopathic effect (10000 nM)
1 | CCCCCCCCCCCCCC(=O)OC(C)C [isopropyl-myristate] | 0.54% | 0.41% | 2.06% | 1.1% | -0.15%
2 | CCC(N)C(O)c1ccc(O)c(O)c1 (stereo not given) [ethylnorepinephrine] | -0.61% | 0.7% | 0.54% | -1.28% | -0.69%
3 | CC[C@@H](CO)NCCN[C@@H](CC)CO [ethambutol] | 3.83% | 4.26% | 4.86% | 5.12% | 2.55%
4 | Cc1c(F)cc(C(=O)NC2CC2)cc1-c1c(F)cn2c(C(C)(C)C)nnc2c1F | -1.55% | -0.6% | -3.43% | 0.89% | -0.19%
5 | CC[N+](C)(CC)CCOC(=O)C1c2ccccc2Oc2ccccc21 [methantheline] | 7.35% | 3.87% | 1.9% | -0.21% | 3.41%
6 | C[C@@H]1O[C@@H]1P(=O)(O)O | 0.82% | -0.13% | -0.02% | 0.37% | 0.09%
7 | CCCCN1CCCC1CNC(=O)c1cc(C#N)c2ccccc2c1OC (stereo not given) [nafadotride] | -1.44% | -0.63% | -0.23% | 0.59% | 0.87%
8 | Nc1cc(C(F)(F)F)c(-c2nc(N3CCOCC3)nc(N3CCOCC3)n2)cn1 | -0.85% | 5.6% | 1.97% | 1.89% | -3.26%
9 | COc1ccc(-c2cc(=O)c3c(OC)c(OC)c(OC)c(OC)c3o2)cc1OC [nobiletin] | -1.63% | -2.18% | -7.44% | -2.1% | -0.29%
10 | CCc1cnc(N2CCC(c3nc(COc4ccc(-n5cnnn5)cc4)cs3)CC2)nc1 | 1.55% | -3.29% | -4.15% | -3.29% | 0.22%
11 | COC(=O)c1c(C)[nH]c(C)c1C(=O)c1ccccc1Cc1ccccc1 | 1.06% | -1.02% | 0.4% | -3.62% | -3.09%
12 | CCCCOCCOc1nc(-c2ccc(C(=O)O)c(F)c2)sc1C | -0.86% | -0.63% | -1.87% | -1.76% | 2.1%
13 | C[C@@H]1C[C@H]2[C@@H]3C[C@H](F)C4=CC(=O)C=C[C@]4(C)[C@@]3(F)[C@@H](O)C[C@]2(C)[C@@]1(O)C(=O)CO [flumethasone] | 0.24% | -0.72% | 1.45% | 0.62% | 0.56%
14 | C=CC[C@]1(O)CC[C@H]2[C@@H]3CCC4=CCCC[C@@H]4[C@H]3CC[C@@]21C [allylestrenol] | -1.01% | -2.16% | 1.52% | 1.07% | 1.75%
15 | Fc1ccc([C@@H]2CCNC[C@H]2COc2ccc3c(c2)OCO3)cc1 [paroxetine] | -4.2% | -2.01% | -2.05% | -1.89% | -13.1%
16 | O=C(Nc1ccc(S(=O)(=O)Nc2ccccc2Cl)c(Cl)c1)c1ccccn1 | 0.59% | 0.83% | -1.92% | 2.48% | 0.25%
17 | Cc1ccccc1-n1c(Cn2ncc3c(N)ncnc32)nc2cccc(C)c2c1=O | -1.01% | 0.63% | 0.62% | -3.58% | 54.3% (active)
18 | Clc1ccc(C(c2ccc(Cl)cc2)C(Cl)(Cl)Cl)cc1 | 1.71% | 4.86% | 0.57% | -1.73% | -1.33%
19 | CCCCCCCCCCCCCCCCCCN(CCCCCCCCCCCCCCCCCC)CCCN(CCO)CCO [avridine] | -9.9% | -6.98% | -5.76% | -5.17% | -10.1%
20 | O=C(O)/C=C/c1ccc(-c2ccc(O)c(C34CC5CC(CC(C5)C3)C4)c2)cc1 [adarotene] | -0.41% | -0.4% | 0.7% | -4.11% | -6.23%
21 | Cc1ccc2c(c1)C1(CCN(CCc3nc(-c4ccccc4)oc3C)CC1)OC(=O)N2 | 1.69% | 4.93% | 0.82% | -0.79% | -7.82%

Row | Structure (SMILES) | inhibition of SARS-CoV-2 cytopathic effect (1 nM) | inhibition of SARS-CoV-2 cytopathic effect (8.33 nM) | inhibition of SARS-CoV-2 cytopathic effect (100 nM) | inhibition of SARS-CoV-2 cytopathic effect (833.33 nM) | inhibition of SARS-CoV-2 cytopathic effect (10000 nM)
22 | COC(=O)C1=C(C)NC(C)=C(C(=O)OC(C)C)[C@@H]1c1cccc2nonc12 [isradipine] | 0.75% | 2.79% | 1.21% | 2.05% | 1.88%
23 | Cn1cc(C2=C(c3cn(C4CCN(Cc5ccccn5)CC4)c4ccccc34)C(=O)NC2=O)c2ccccc21 [enzastaurin] | 0.18% | 1.89% | 1.4% | 1.31% | 3.94%
24 | COc1c(C)c(C(=O)c2ccc(N)c(C(=O)O)c2)n2ccccc12 | -2.54% | 1.8% | 0.21% | -1.06% | -1.34%
25 | C[C@@H](N)[C@@H](O)c1ccccc1 [1S,2R-phenylpropanolamine] | -1.52% | -0.06% | -0.95% | -0.75% | 0.8%
26 | CO/N=C1/C[C@@H](C(=O)NC[C@@H](O)c2ccccc2)N(C(=O)c2ccc(-c3ccccc3C)cc2)C1 [OT-R-antagonist-1] | -0.95% | 1.59% | -0.48% | 1.09% | -1.5%
27 | O=C(NCc1ccc(OC(F)(F)F)cc1)C1c2ccccc2C(=O)N1C1CCOCC1 (stereo not given) | -3.69% | -4.75% | -1.62% | -1.7% | 2.59%
28 | N#Cc1ccc(N2N=C3c4ccc(C(=O)O)cc4CC[C@@H]3[C@@H]2C2CCCC2)cc1Cl | 7.07% | 18% (active) | 18.3% (active) | 4.59% | 10.2%
29 | CCNC(=O)/C=C/c1cccc(Br)c1 [cinromide] | 0.47% | 1.25% | 0.09% | 2.1% | 1.33%
30 | Oc1ccc2c(c1)CC[C@H](c1ccccc1)[C@@H]2c1ccc(OCCN2CCCC2)cc1 [lasofoxifene] | -1.63% | 4.35% | 0.8% | -0.28% | 49.6% (active)
31 | NC(=O)c1ccc([N+](=O)[O-])cc1Cl [aklomide] | -0.14% | 0.27% | 2% | 1.45% | 0.79%
32 | O=C(Nc1cccc(Cl)c1)c1ccccn1 | 0.86% | -0.89% | -2.59% | 0.62% | 0.73%
33 | O=S(=O)(/N=C/c1c(O)ccc2ccccc12)c1cccs1 | 1.63% | 2.5% | 1.59% | 1.88% | 0.08%
34 | CC(C)COc1ccc(CNC(=O)N(Cc2ccc(F)cc2)C2CCN(C)CC2)cc1 [pimavanserin] | -1.81% | -0.8% | 0.2% | -0.47% | 24% (active)
35 | Cc1c(C(=O)N2CCOc3ccc(-c4ccc(N)nc4)cc3C2)ccc(S(C)(=O)=O)c1F | -2.79% | 1.25% | -0.37% | 0.13% | 1.3%
36 | Cn1cc(C(F)(F)F)nc1-c1ccc(OCC(O)CNCCOc2ccc(O)c(C(N)=O)c2)cc1 (stereo not given) | -0.25% | -0.6% | 0.3% | -1.37% | 1.34%
37 | C[S+](C)CC[C@H](N)C(=O)O [cabagin] | -1.01% | -0.84% | -0.11% | 0.92% | 0.96%
38 | CN1CCc2cc(Cl)c(O)cc2[C@@H](c2ccccc2)C1 | 10.5% | 6.47% | 7.29% | 2.11% | -0.78%
39 | Cn1ncc2c(N3CCOCC3)nc(-c3cccc(O)c3)nc21 | -0.24% | -1.45% | 0.03% | 1.57% | -0.01%
40 | C=C[C@](C)(O)CC[C@@H]1[C@@]2(C)CCCC(C)(C)[C@@H]2CC[C@@]1(C)O [sclareol] | 0.36% | -0.46% | -0.66% | -1.37% | -4.46%
41 | C/C(=C\C(N)C(=O)O)CP(=O)(O)O (stereo not given) | -2.33% | -2.58% | 0.17% | 5.33% | -3.57%
